In the supplement of paper PMC5662767:
“And” between values parts separate entries of the source, which are not always exact repeats. Equal entries are not always repeated. Structures can show the parent of a compound that is named as a salt.

Tested on: Drosophila S2 cl14 SmoIP sensor cells
Assay: normalized SmoIP GFP fluorescence (untreated unstimulated = 0%, untreated Hh-stimulated = 100%); higher = more Smo activation sensor fluorescence
Conditions: stimulation: Hh conditioned medium (+Hh); compound concentration: 2 uM; 24 h
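Further: flow cytometry read-out as median GFP intensity of gated cells, compounds added 30 min before Hh-conditioned or mock medium, mock-treated cells serving as unstimulated baseline.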

Going from O=C(NCCN1CCOCC1)c1ccc(Cl)cc1 [moclobemide] to Cc1ccc2nc(NCCN)c3ncc(C)n3c2c1, the “normalized SmoIP GFP fluorescence” value rises from 108% to 137%.

In the case of CC(C)c1cc(-c2ccc(F)c3ccccc23)nc(N)n1, the “normalized SmoIP GFP fluorescence” value is reported as 144%.

Same assay, conditions: stimulation: mock conditioned medium (-Hh); compound concentration: 2 uM; 24 h

First: CO[C@H]1C[C@@H]2CC[C@@H](C)[C@@](O)(O2)C(=O)C(=O)N2CCCC[C@H]2C(=O)O[C@H]([C@H](C)C[C@@H]2CC[C@@H](O)[C@H](OC)C2)CC(=O)[C@H](C)/C=C(\C)[C@@H](O)[C@@H](OC)C(=O)[C@H](C)C[C@H](C)/C=C/C=C/C=C/1C [Rapamycin]
Second: CCN(c1cc(-c2ccc(CN3CCOCC3)cc2)cc(C(=O)NCc2c(C)cc(C)[nH]c2=O)c1C)C1CCOCC1
The “normalized SmoIP GFP fluorescence” value of the first is higher: 19.1% for the first, -3.39% for the second.

First: COc1cccc(-c2cc(=O)c3ccccc3o2)c1N
Second: O=C(O)c1cccc(-c2noc(-c3ccccc3F)n2)c1
The “normalized SmoIP GFP fluorescence” value of the first is higher: 2.64% for the first, -0.662% for the second.

First: CC(C)c1cnn2c(NCc3ccccc3)cc(NCCCCCCN)nc12
Second: C#Cc1cccc(Nc2ncnc3cc(OC)c(OCCCCCCC(=O)NO)cc23)c1
The “normalized SmoIP GFP fluorescence” value of the first is lower: 10.7% for the first, 29.7% for the second.

First: CN1CCN(c2ccc3nc(-c4c(N)c5c(F)cccc5[nH]c4=O)[nH]c3c2)CC1 [dovitinib]
Second: C=CC(=O)Nc1cccc(Oc2nc(Nc3ccc(N4CCN(C)CC4)cc3OC)ncc2Cl)c1
The “normalized SmoIP GFP fluorescence” value of the first is higher: 72.9% for the first, 19.1% for the second.

First: Cc1cc(C)c(Nc2ccnc(Nc3ccc(C#N)cc3)n2)c(C)c1 [dapivirine]
Second: Cc1ccc(F)c(NC(=O)Nc2ccc(-c3cccc4[nH]nc(N)c34)cc2)c1
The “normalized SmoIP GFP fluorescence” value of the first is lower: -4.13% for the first, 0.274% for the second.

Going from O=c1sn(-c2cccc3ccccc23)c(=O)n1Cc1ccccc1 [tideglusib] to CN1CCc2c(c3ccccc3n2Cc2ccc(C(=O)NO)cc2)C1 [tubastatin-a-hcl], the “normalized SmoIP GFP fluorescence” value falls from -0.264% to -1.83%.

Going from COc1cc2nc(N3CCN(C(=O)C4COc5ccccc5O4)CC3)nc(N)c2cc1OC (stereo unspecified) [Doxazosin-mesylate] to CCCNC(=O)Nc1ccc(Oc2ncnc3cc(OC)c(OC)cc23)cc1Cl, the “normalized SmoIP GFP fluorescence” value falls from 8.14% to -6.51%.

Going from CC(=O)Nc1ccc(C(=O)Nc2ccccc2N)cc1 [ci994-tacedinaline] to CC(=O)Nc1ccc(NC(=S)NC(=O)c2ccc(C(C)(C)C)cc2)cc1 [tenovin-1], the “normalized SmoIP GFP fluorescence” value falls from -4.13% to -4.47%.

Going from CNC(=O)c1ccccc1Sc1ccc2c(/C=C/c3ccccn3)n[nH]c2c1 [Axitinib] to O=C(Nc1cccc(Cl)c1)c1ccccn1, the “normalized SmoIP GFP fluorescence” value falls from 28.7% to -2.93%.

First: c1ccc2c(c1)CCCC2C1=NCCN1 (stereo unspecified) [tetrahydrozoline-hcl]
Second: CN1CCC(=C2c3ccccc3CC(=O)c3sccc32)CC1 [ketotifen-fumarate-zaditor]
The “normalized SmoIP GFP fluorescence” value of the first is higher: -0.491% for the first, -13.9% for the second.

Going from CC(C)CCN1c2nc(Nc3cc(F)c(O)c(F)c3)ncc2N(C)C(=O)C1C (stereo unspecified) to CC(C)c1cc(-c2n[nH]c(=O)n2-c2ccc3c(ccn3C)c2)c(O)cc1O [ganetespib-sta-9090], the “normalized SmoIP GFP fluorescence” value falls from 1.61% to -1.56%.

Going from O=C(Nc1cccc2cccnc12)c1ccc(N2C(=O)[C@@H]3[C@H](C2=O)[C@@H]2C=C[C@H]3C2)cc1 [iwr-1-endo] to CN(Cc1cnc2nc(N)nc(N)c2n1)c1ccc(C(=O)N[C@@H](CCC(=O)O)C(=O)O)cc1 [Abitrexate], the “normalized SmoIP GFP fluorescence” value rises from -4.92% to 13.3%.

First: O=C(c1ccc(OCCN2CCCCC2)cc1)c1c(-c2ccc(O)cc2)sc2cc(O)ccc12 [Evista]
Second: NC(=O)c1cccc(-c2cccc(OC(=O)NC3CCCCC3)c2)c1
The “normalized SmoIP GFP fluorescence” value of the first is higher: 6.52% for the first, -7.15% for the second.

Going from COc1ccc(CC(C)NCC(O)c2ccc(O)c(NC=O)c2)cc1 (stereo unspecified) [formoterol-hemifumarate] to CNCc1ccc(-c2cc(-c3nc(-c4ccc(S(=O)(=O)C(C)C)cc4)cnc3N)on2)cc1, the “normalized SmoIP GFP fluorescence” value rises from -8.77% to 28.9%.

First: CC(C)N(CCCNC(=O)Nc1ccc(C(C)(C)C)cc1)C[C@H]1O[C@@H](n2cc(Br)c3c(N)ncnc32)[C@H](O)[C@@H]1O
Second: CC[C@H](NC(=O)[C@H](C)NC)C(=O)N1C[C@@H](O)C[C@H]1Cc1c(-c2[nH]c3cc(F)ccc3c2C[C@@H]2C[C@H](O)CN2C(=O)[C@H](CC)NC(=O)[C@H](C)NC)[nH]c2cc(F)ccc12
The “normalized SmoIP GFP fluorescence” value of the first is higher: 0.986% for the first, -2.08% for the second.

Going from Cc1nc(Nc2ncc(C(=O)Nc3c(C)cccc3Cl)s2)cc(N2CCN(CCO)CC2)n1 [Dasatinib] to NC12CC3CC(CC(C3)C1)C2 [Amantadine-hydrochloride(Symmetrel)], the “normalized SmoIP GFP fluorescence” value falls from -3.93% to -4.08%.

For CC(C)N(CCCNC(=O)Nc1ccc(C(C)(C)C)cc1)C[C@H]1O[C@@H](n2ccc3c(N)ncnc32)[C@H](O)[C@@H]1O, the “normalized SmoIP GFP fluorescence” value was -4.13% and -1.12%.
